# Measurements published in ChEMBL document CHEMBL3988442, “University of Dundee, Small-Polar-MMV Screening Library” (2021).
# Biological target: AMP-activated protein kinase, AMPK (Homo sapiens) (UniProt P54646+O43741+P54619+Q9UGJ0+Q9Y478+Q13131+Q9UGI9)
# Assay: AMP-dependent Kinase enzyme assay. An in vitro enzyme assay that detects ADP turnover that is directly proportional to AMPK activity. This uses naive AMPK that is activated during the assay with MK-8722
# Format: functional
# Set-up: scale not given: direction of the effect not stated beside the values
# Conditions: 30 µM
row,Structure (SMILES),Percent Effect [%]
1,Cc1ccc2nc(CN3CCCCC3C(=O)N3CCOCC3)cn2c1 (stereo not drawn),8.07
2,CN(C)c1cccc(C(=O)N2CCn3c(nnc3C3CC3)C2)c1,-2.33
3,O=C(c1ccnc(CC2COc3ccccc3C2)c1)N1CCCC1 (stereo not drawn),7.97
4,O=C(Cc1c(F)cccc1Cl)Nc1cc(N2CCCC2)ncn1,4.4
5,O=C(c1c(F)cccc1F)N1CCC[C@@H]1Cn1c(=O)oc2ccccc21,23.1
6,O=S(=O)(Cc1nc(C2CC2)no1)c1cc(F)ccc1F,8.83
7,Cn1ccnc1CN1CCN(Cc2cc(-c3ccccc3)no2)CC1,-2.31
8,CC(=O)N[C@H]1CN(S(=O)(=O)N(C)Cc2ccccc2)C[C@@H]1C1CC1,1.32
9,Cc1nc(COC(=O)c2cccc3c2OCCO3)no1,-12.1
10,Cc1ccc(F)c(C(=O)Nc2c(C(N)=O)n[nH]c2C)c1,9.84
11,O=C(c1cnn[nH]1)N(Cc1ccncc1)CC1CCCO1 (stereo not drawn),-5.18
12,CS(=O)(=O)N1CCC(CNc2cc(Cl)ccc2C#N)CC1,7.86
13,O=C(NCc1ccnc(OCC2CC2)c1)C1Cc2ccccc2O1 (stereo not drawn),-4.29
14,O=S(=O)(c1cccnc1)N1CCCCC1CCN1CCOCC1 (stereo not drawn),16.1
15,Fc1ccc(N2CCN(CCCc3cn[nH]c3)CC2)cc1,3.93
16,Cc1nn(C)c(C)c1C1COCCN1C(=O)CSC(C)(C)C (stereo not drawn),-7.18
17,Cc1ccc(N2CCC(CCN3CCCC3=O)CC2)nn1,-7.57
18,CC(C)C[C@@H](N)C(=O)N(C)Cc1csc(C(C)C)n1,-10.4
